Sampled rows, rich in hits. Any-hit rate of the full collection: about 2.4%.
MEKK2 mut-MEK5 = signal of MEK5 binding to mutant human MEKK2 PB1 domain. percent response, % at 10 µM. hit rate 0.35% among 290,000. bead flow cytometry, Alexa488-MEK5 binding to MEKK2 mutant. AID 1530; in the data active = percent response above about 24%, passing the limit was not always enough
MEKK2wt PB1 HTS = raises or lowers MEK5 binding to wildtype human MEKK2 PB1 domain. Q9Y2U5. bead flow cytometry, Alexa488-MEK5 binding to MEKK2 WT; actives lie on both sides. binding response (% of control), % at 10 µM. hit rate 1.1% among 290,000; in the data active = binding response below about 67% or above about 130%
Arbovirus inh = antivirals against arbovirus infection | hit rate 0.37% among 200,000 | arbovirus infection cell-based antiviral screen | inhibition, % at 10 µM | AID 1251; in the data active = inhibition above about 30%
Pf gamet viab = kills late stage P. falciparum gametocytes; AID 743093; hit rate 0.065% among 150,000; P. falciparum stage V gametocytes, ATP luminescence, 24 h; inhibition, % at 10.9 µM;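 active = inhibition above the mean plus 3 SD of compounds within the control limits, set per campaign, cut at about 38% in these data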;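 note: 0% = DMSO wells and 100% = medium only without gametocytes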
MEKK3 PB1 HTS = MEKK3-MEK5 PB1 interaction, increase or decrease; binding response (% of control), % at 10 µM; Q99759; hit rate 1.4% among 290,000; bead-based flow cytometry, Alexa488-MEK5 binding to MEKK3; actives lie on both sides; 0 = blocked by unlabeled MEK5, 100 = vehicle;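 active = binding response more than 3 SD above or below the average of its plate-row segment, actives on both sides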;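 note: Alexa488 bead fluorescence after subtracting the streptavidin-only scavenger bead signal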
Target sequence (Q99759 whole entry, looked up): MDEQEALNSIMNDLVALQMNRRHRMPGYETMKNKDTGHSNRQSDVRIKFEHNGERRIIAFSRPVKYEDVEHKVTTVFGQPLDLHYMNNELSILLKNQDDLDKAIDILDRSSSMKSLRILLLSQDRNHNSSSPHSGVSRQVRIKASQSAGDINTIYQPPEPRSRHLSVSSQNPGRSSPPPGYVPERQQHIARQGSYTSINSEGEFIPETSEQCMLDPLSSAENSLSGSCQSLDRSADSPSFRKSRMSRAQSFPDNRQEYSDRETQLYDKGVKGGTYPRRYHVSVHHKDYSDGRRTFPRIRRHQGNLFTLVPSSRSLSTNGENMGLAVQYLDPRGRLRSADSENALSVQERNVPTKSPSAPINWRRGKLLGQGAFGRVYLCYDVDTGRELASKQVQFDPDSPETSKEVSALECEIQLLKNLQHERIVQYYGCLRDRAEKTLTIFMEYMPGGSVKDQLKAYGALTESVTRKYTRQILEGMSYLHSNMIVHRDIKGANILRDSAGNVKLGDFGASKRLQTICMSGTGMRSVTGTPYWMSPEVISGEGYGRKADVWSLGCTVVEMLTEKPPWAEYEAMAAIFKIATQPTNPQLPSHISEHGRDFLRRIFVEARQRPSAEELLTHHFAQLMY
MEKK2wt confirm = raises or lowers MEK5 binding to wildtype human MEKK2, retest. shares compounds with MEKK3 PB1 HTS. bead flow cytometry, Alexa488-MEK5 binding to MEKK2 WT; actives lie on both sides. binding response (% of control), % at 10 µM. hit rate 2.4% among 5,900. AID 1892; in the data active = binding response below about 16% or above about 210%; inactive = in between
MEKK2mut confirm = signal of MEK5 binding to mutant human MEKK2, retest | shares compounds with MEKK3 PB1 HTS | bead flow cytometry, Alexa488-MEK5 binding to MEKK2 mutant | percent response, % at 10 µM | hit rate 2% among 5,900 | AID 1893; in the data active = percent response mostly above about 71%, no sharp cut-off; inactive = mostly below about 38%;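 note: higher means compound restores mutant binding toward wildtype level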
MEKK3-MEK5 inh = confirmation of inhibitors of MEK5 binding to human MEKK3. shares compounds with MEKK3 PB1 HTS. bead flow cytometry, Alexa488-MEK5 binding to MEKK3; active compounds read low. binding response (% of control), % at 10 µM. hit rate 1.8% among 5,900. AID 1894;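 active = binding response below 72% of control, or above a set upper limit, though filed actives all read lower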;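 note: 100% = DMSO only wells and 0% = binding blocked by excess unlabeled MEK5; lower values mean stronger disruption of MEK5 binding to MEKK3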
* marks the source's active call; other numbers are inactive results; / = no result shown; [ ] = dose if it differs, or a comment.

SMILES	MEKK2 mut-MEK5	MEKK2wt PB1 HTS	Arbovirus inh	Pf gamet viab	MEKK3 PB1 HTS	MEKK2wt confirm	MEKK2mut confirm	MEKK3-MEK5 inh
Cc1ccc(Nc2ncnc3c2nnn3Cc2ccccc2)cc1	29	134	/	-10	132*	104	1	103
COc1ccc(/C=N/NC(=O)CCn2nc(C)cc2C)cc1	30	112	/	-5	133*	96	-3	98
O=[N+]([O-])c1ccc(O)c(CSc2nnnn2-c2ccccc2)c1	3	103	/	-10	96	/	/	/
Cc1cc(C(C)(C)C)ccc1OCCCCN1CCCC1	-1	105	-2	12	102	/	/	/
NC1=NC[C@H](CC2CCCCC2)N1CCc1cc(C(F)(F)F)cc(C(F)(F)F)c1	25*	156*	/	-13	111	127	4	97
Cc1ccc(-c2nc3sc4c(c3c(=O)n2N)CC(C)(C)OC4)cc1	-1	96	-2	/	99	/	/	/
COc1ccc(/C=C/c2cc(-c3ccc(C)cc3)o[n+]2C)cc1	18	155*	-29	/	109	112	9	95
O=S(=O)(Nc1nc2ccccc2nc1Nc1ccc(N2CCOCC2)cc1)c1cc(Cl)ccc1Cl	0	102	4	-37	150*	105	7	105
CCOCCOC(=O)C1=C(C)N(C)C(=O)NC1c1ccccc1Cl (centres undefined)	-19	0.0*[inhibitor]	3	/	1.0*[inhibitor]	104	2	102
Cc1cc(-c2ccc(Cl)cc2)n2ncnc2n1	-39	59	/	-1	50*[inhibitor]	101	-3	95
CCOCCCn1c(=S)[nH]c2cc(C(=O)N3CCN(C)CC3)ccc2c1=O	-14	80	1	-16	70*[inhibitor]	93	-11	95
CN(C)n1cccc1/C=C(\C#N)S(=O)(=O)c1ccc(Cl)cc1	33	120	/	3	139*	101	-6	104
CCCC(C)NC(=O)CSc1nc2ccc(C)cc2[nH]1 (centres undefined)	-1	103	7	11	107	/	/	/
O=C(COC(=O)c1ccccc1C(=O)c1ccc(Cl)cc1)NCc1ccccc1	21	124	8	-21	103	/	/	/
COc1ccc(C(=O)NNC(=O)c2ccccn2)cc1	-2	103	-3	/	106	/	/	/
CCO[C@@H]1OC(C(=O)NC2CC2)=C[C@H](c2c[nH]c3ccccc23)[C@H]1CCCO	1	111	/	/	82*[inhibitor]	99	-7	103
CCCCC1(CC(=O)OC)C(=O)N(c2ccccc2)N(c2ccccc2)C1=O	2	107	-6	15	138*	102	-6	103
CCOc1cc(N2CCOCC2)c(OCC)cc1NC(=S)NCCCOC	-4	98	-2	28	106	/	/	/
CC(COc1ccccc1)N1CCC(CO)(Cc2ccccc2)CC1 (centres undefined)	4	110	-15	16	102	/	/	/
CCN(CC)c1ccc(NC(=O)CSc2nc3ccccc3c(=O)n2-c2cc(S(=O)(=O)N(C)C)ccc2C)cc1	-2	98	-3	-5	98	/	/	/
O=C(CNC(=O)c1ccccc1)N/N=C/c1ccccc1Cl	1	112	9	-26	129*	96	0	100
OC(CNCc1ccc(Cl)cc1)(c1ccccc1)c1ccc(F)cc1 (centres undefined)	5	118	7	0	102	/	/	/
C(=C\c1ccc2ccccc2n1)/c1ccccc1	-12	34*[inhibitor]	/	0	40*[inhibitor]	100	-3	94
N#C/C(=C\c1ccccc1Br)C(=O)NC1CC1	6	109	/	/	103	/	/	/
Cc1ccc(O)c(-c2cc(C(=O)Nc3ccc(S(=O)(=O)N4CC(C)OC(C)C4)cc3)[nH]n2)c1 (centres undefined)	3	107	12	-16	123*	104	-4	99

High-throughput results from PubChem BioAssay.
